A word on the AC50: it is the concentration at which the activity in the assay is half-maximal.

Active and inactive are the calls of the source.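 How the source made its calls: active means fitted half-maximal concentration AC50 at or below ten times the highest valid tested dose, with signal falling as DNA is displaced (actives reach about 34 µM in these data); inconclusive means flat fit at moderate signal loss, or poor fit quality; inactive means the rest, including signal rising instead of falling.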

We go through 39 compounds from PubChem BioAssay AID504727 (Broad Institute, 2011).

This experiment in a line: acridine orange-DNA binding displacement – biochemical, fluorescence polarization, cherry-picked samples, set 2, artefact control for KSHV LANA DNA-binding inhibitor project, dose response (AID 504727). To be noted: series mostly up to 35 µM. In general terms: In fluorescence polarisation assays a small probe gives low polarisation when free and higher when bound to something large.
Take `S=c1[nH]nc([C@@H]2C[C@H]2c2ccccc2)n1-c1ccccc1Cl`: the AC50 entry was “inactive”.

For `Nc1cccc2cc(S(=O)(=O)O)ccc12`, the AC50 entry was “inactive”.

`Cn1c(=O)c2c(nc(SCC(=O)NCc3ccc4c(c3)OCO4)n2Cc2ccc(Cl)cc2)n(C)c1=O`: the AC50 result is “inactive”.

As to `Nc1cccc(N2C(=O)c3cccc4c(N)ccc(c34)C2=O)c1`, the AC50 is 5.76 µM (active).

Turning to `COc1ccc(C(=O)OCC(=O)NC2CC2)cc1S(=O)(=O)Nc1ccc(C)cc1`, the AC50 entry was “inactive”.

On to `CN(C)/C=C1\C=C2C(=O)c3ccccc3N2C1=O`, for which the AC50 is 0.065 µM (active).

On to `Cc1cc2c(N)cccc2nn1`, for which the AC50 result was “inactive”.

On to `CCOCCCn1c(SCC(=O)NC(C)(C)C)nc2ccccc2c1=O`, for which the AC50 entry is “inactive”.

Regarding `CCN(CC(=O)Nc1ccc(OC)cc1)C(=O)c1cc([N+](=O)[O-])ccc1N1CCOCC1`, the AC50 entry was “inactive”.

With `O=c1ccc2c(-c3ccccc3S(=O)(=O)O)c3ccc(O)c(O)c3oc-2c1O`, the AC50 entry is “inactive”.

Consider `NC(=S)N/N=C/c1cn(CCC(=O)O)nc1-c1cccc(Br)c1`, for which the AC50 entry was “inactive”.

Regarding `Cc1cccc(NC(=O)CN2C(=O)NC(C)(c3ccc4ccccc4c3)C2=O)n1` (centres undefined), the AC50 entry was “inactive”.

In the case of `CC(=O)Nc1ccc(S(=O)(=O)Nc2nc3ccccc3nc2Nc2ccc(C(=O)O)c(O)c2)cc1`, the AC50 entry was “inactive”.

For `COc1ccc2noc3c2c1C(=O)c1ccccc1-3`, the AC50 is 0.241 µM (active).

For `Cn1c(=O)oc2cc(S(=O)(=O)CCC(=O)N3CCN(c4ccccc4F)CC3)ccc21`, the AC50 entry is “inactive”.

Consider `CCN(CC)CCCC(C)n1c2nc(=O)[nH]c(=O)c-2nc2cc(Cl)ccc21` (centres undefined), for which the AC50 is 0.316 µM (active).

In the case of `Nc1ccc2cc3[nH]c4cc(N)ccc4c3nc2c1`, the AC50 was 1.48 µM (active).

For the compound `O=C1C(=Cc2ccco2)CCC1=Cc1ccco1`, the AC50 result is “inactive”.

Take `CCCN(CCC)S(=O)(=O)c1ccc(C(=O)OCCN2C(=O)c3cccc4c(N5CCOCC5)ccc(c34)C2=O)cc1`: the AC50 was 6.89 µM (active).

As for `O=C(NCCCO)c1ccc2nc(-c3ccco3)c(-c3ccco3)nc2c1`, the AC50 entry is “inactive”.

Regarding `O=C1c2ccccc2C(Nc2ccc3c(c2)OCCO3)N1Cc1ccc2c(c1)OCO2` (centres undefined), the AC50 result is “inactive”.

In the case of `CC(=O)N/C(=C/c1ccc(OS(=O)(=O)c2ccc(C)cc2)cc1)C(=O)Nc1ccc(C(=O)O)cc1`, the AC50 result was “inactive”.

On to `CCCCn1c(=O)[nH]c2nc3cc(N)ccc3nc2c1=O`, for which the AC50 is 3.75 µM (active).

`O=C1/C(=C/c2ccco2)Oc2c1ccc(O)c2CN1CCCCC1`: the AC50 is 18.9 µM (active).

On to `O=C(O)c1ccc(NS(=O)(=O)c2ccc3c(c2)C2C=CCC2C(c2ccccc2F)N3)cc1` (centres undefined), for which the AC50 entry is “inactive”.

As for `CCCCn1c(N)c(N(CCOC)C(=O)c2cc(C)oc2C)c(=O)[nH]c1=O`, the AC50 entry was “inactive”.

Consider `N#CC1=C(N)Oc2ccc3ccc(O)cc3c2C1c1ccsc1` (centres undefined), for which the AC50 entry was “inactive”.

On to `COC(=O)c1c(C)oc2ccc(N(C(C)=O)S(=O)(=O)c3ccccc3)cc12`, for which the AC50 entry is “inactive”.

Regarding `COc1ccc(CCNC(=O)CNC(=O)Cn2ccc3ccccc3c2=O)cc1OC`, the AC50 entry was “inactive”.

Take `Nc1nnc(CC(=O)N/N=C/c2cc([N+](=O)[O-])cc(Br)c2O)s1`: the AC50 entry is “inactive”.

On to `COC(=O)C[n+]1cccc2ccccc21`, for which the half-maximal activity concentration (AC50) was 8.59 µM (active).

As to `Cc1ccc(N(C)C(=O)C2CCCN2S(=O)(=O)c2ccc3c(c2)n(C)c(=O)c(=O)n3C)cc1` (centres undefined), the AC50 result is “inactive”.

Take `O=[N+]([O-])c1cccc(CSc2nc3ccccc3[nH]2)c1`: the AC50 entry was “inactive”.

In the case of `CCCc1nnc(NC(=O)CCC(=O)NCc2ccc(OC)cc2)s1`, the AC50 result was “inactive”.

For the compound `Cc1c(C)n(Cc2ccccc2)c2ncnc(Cl)c12`, the AC50 result is “inactive”.

For the compound `CC(C)(C)OC(=O)C[C@@H]1C/C=C\C[C@H](CC(=O)N(CCO)Cc2ccccc2)C(=O)N[C@@H](c2ccccc2)COC1=O`, the AC50 result is “inactive”.

Turning to `Cc1cccc(C)c1NC(=O)CSc1nnc(-c2ccco2)c(-c2ccco2)n1`, the AC50 entry was “inactive”.

For the compound `Oc1[nH]c2ccccc2c1N=Nc1ccccc1F`, the AC50 entry was “inactive”.

In the case of `Cc1cc(NC(=O)CSc2nnc(COc3cccc(C)c3C)n2C)no1`, the AC50 entry was “inactive”.
